Compound activity deposited in PubChem by several laboratories.
IDE inh – inhibits human insulin-degrading enzyme in HEK cells | P14735 | FAbetaB cleavage, fluorescence polarization | inhibition, % at 5.59 µM | hit rate 0.41% among 320,000;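 active = percent inhibition above the average of all tested compounds plus 3 SD, set per screening campaign, cut at about 16% in these data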;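 also: IDE supplied by intact live HEK cells; FP after avidin binding of uncleaved biotin substrate so inhibition keeps polarization high; 0% = DMSO wells and 100% = 60 µM reference IDE inhibitor Ii1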
Target sequence (P14735 whole entry, looked up): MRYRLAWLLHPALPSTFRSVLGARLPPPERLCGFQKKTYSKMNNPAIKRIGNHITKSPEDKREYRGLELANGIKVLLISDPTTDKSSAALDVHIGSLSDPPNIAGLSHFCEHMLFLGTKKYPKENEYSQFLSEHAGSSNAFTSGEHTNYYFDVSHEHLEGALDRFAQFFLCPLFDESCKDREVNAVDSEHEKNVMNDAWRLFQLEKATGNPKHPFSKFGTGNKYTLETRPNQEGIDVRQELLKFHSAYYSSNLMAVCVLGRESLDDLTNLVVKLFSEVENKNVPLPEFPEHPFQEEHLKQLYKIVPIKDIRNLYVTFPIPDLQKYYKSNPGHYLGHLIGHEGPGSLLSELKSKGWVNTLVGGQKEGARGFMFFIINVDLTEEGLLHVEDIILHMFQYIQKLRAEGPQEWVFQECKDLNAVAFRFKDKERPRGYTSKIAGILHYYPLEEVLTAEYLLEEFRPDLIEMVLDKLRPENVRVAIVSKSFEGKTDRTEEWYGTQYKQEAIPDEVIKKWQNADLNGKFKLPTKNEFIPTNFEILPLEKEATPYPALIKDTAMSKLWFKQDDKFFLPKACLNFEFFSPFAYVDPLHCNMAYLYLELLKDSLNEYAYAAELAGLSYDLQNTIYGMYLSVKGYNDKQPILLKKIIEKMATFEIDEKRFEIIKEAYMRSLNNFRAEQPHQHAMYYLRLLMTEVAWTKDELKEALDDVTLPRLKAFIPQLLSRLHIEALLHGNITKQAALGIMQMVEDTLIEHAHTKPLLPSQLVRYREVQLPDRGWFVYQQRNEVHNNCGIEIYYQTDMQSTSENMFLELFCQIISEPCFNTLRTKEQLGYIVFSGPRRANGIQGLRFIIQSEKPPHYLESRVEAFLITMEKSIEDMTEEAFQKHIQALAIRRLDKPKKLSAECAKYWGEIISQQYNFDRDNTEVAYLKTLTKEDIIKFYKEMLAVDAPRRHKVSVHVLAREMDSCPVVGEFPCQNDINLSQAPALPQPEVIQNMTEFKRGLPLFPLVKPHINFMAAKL
IDE cell activ – activators of human insulin-degrading enzyme in cells | P14735 | HEK cells, FAbeta-B cleavage, fluorescence polarization; 0% vehicle, 100% cell-free pure enzyme wells | activation, % at 5.96 µM | hit rate 0.073% among 340,000;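 active = activation above the mean of all tested compounds plus 3 SD, set per screening campaign, cut at about 17% in these data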
TMEM16A inh – blocks the mouse calcium-activated chloride channel TMEM16A. HEK293 TMEM16A/YFP iodide influx fluorescence, ionomycin. hit rate 1.2% among 310,000. normalized B-score (activity score, 25-100; higher = stronger inhibition) at 10 µM;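 active = ratio plate-corrected score three or more library SD toward inhibition, starting fluorescence score within five deviations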;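 also: score derived from kinetic fluorescence span divided by baseline fluorescence per well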
ANO1 activ – activators or potentiators of mouse TMEM16A chloride channel | HEK293 TMEM16A/YFP-H148Q/I152L, iodide quench fluorescence; hits give low values | B-score at 10 µM | hit rate 0.3% among 340,000 | AID 623877;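 active = fluorescence-ratio B-score plate-corrected deviation score at least 3 library SD below zero, with starting fluorescence score within 5 deviations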;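 also: channel opened by trigger with iodide after compound preincubation; score built on the fluorescence ratio of max minus min over baseline; more negative score means more quench and so TMEM16A activation or potentiation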
CHT allo act – allosteric activators of human choline transporter CHT. Q9GZV3. hit rate 0.49% among 310,000. AID 488977. B-score at 10 µM. CHT-expressing cells, membrane potential dye, choline EC20; hits give high values; LV-AA mutant CHT in HEK293 cells;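 active = initial fluorescence not abnormally high and integrated response B-score, plate-corrected, over 3 SD above library mean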
CHT inh – inhibitors of human choline transporter CHT | B-score at 10 µM | CHT-expressing cells, membrane potential dye, choline response; hits give low values | AID 488975 | hit rate 0.86% among 310,000 | Q9GZV3;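 active = B-score over 3 SD under the library average, and starting fluorescence ratio not unusually high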;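 also: choline stimulus applied at its EC90 after an EC20 pre-addition; B-score computed on integrated fluorescence ratio after choline addition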
IDE inh confirm – cellular human IDE inhibition, confirmation; shares compounds with IDE inh; HEK cells, FAbetaB cleavage, fluorescence polarization; inhibition, % at 5.59 µM; hit rate 51% among 1,200;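 active = mean inhibition across triplicate wells above the cutoff set by the earlier primary insulin-degrading enzyme screen, cut at about 16% in these data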;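 also: 0% = DMSO wells and 100% = 60 µM reference IDE inhibitor Ii1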
HEK cytotox – counter-screen for IDE inhibitors: cytotoxicity in HEK cells | HEK293 cytotoxicity, ATP luminescence | inhibition, % at 5.59 µM | AID 449730 | hit rate 28% among 1,200 | shares compounds with IDE inh; in the data active = inhibition above about 22%;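 also: 0% = vehicle wells and 100% = reference cytotoxic drug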
FP fluor counter – fluorescence interference counter-screen for IDE inhibitors; shares compounds with IDE inh; FP counterscreen for fluorescent artifacts, IDE probe project; IC50, µM; 30 tested, under 10 active; AID 588718; call rule not given here
* = called active by the depositor; i = inactive; / = no result shown; ! = a repeat was not active. Shown are actives, neighbours in structure and some others; about 2.7% of the full set was active somewhere.

SMILES	IDE inh	IDE cell activ	TMEM16A inh	ANO1 activ	CHT allo act	CHT inh	IDE inh confirm	HEK cytotox	others
O=C(CSc1nnc(CCCOc2ccc(Cl)cc2Cl)o1)Nc1ccc(C(=O)O)cc1	18.0*	1.8	i	i	i	i	5.6	7.0
Cc1cc2nc(-c3ccc(SCc4ccc(C#N)cc4)nc3)[nH]c2cc1C	17.1*	-9.8	i	i	i	i	3.5	19.9
COc1ccc(CNC(=O)N2CCN(c3cccc(C)c3C)CC2)cc1OC	17.5*	-0.8	i	i	i	i	6.2	13.1
Cc1cccc(N2C(=O)c3cccc4c(N)ccc(c34)C2=O)c1	72.6*	-42.5	i	i	i	i	96.2*	3.6
CC(C)(C)C(=O)N1CCN(c2ccnc3cc(Cl)ccc23)CC1	33.6*	-23.4	i	i	i	i	16.6*	16.4
CC(C)/C=C1\CC/C(=C\c2ccc(N(C)C)cc2)C1=O	67.6*	-177.0	i	i	i	i	144.2*	13.2
COCC(=O)Nc1ncc(S(=O)(=O)c2ccc([N+](=O)[O-])cc2)s1	2.7	6.5	i	i	i	i	/	/
CCN1CCc2c(sc(NC(=O)Nc3ccc(Cl)c(Cl)c3)c2C(N)=O)C1	109.9*	-124.0	i	i	i	i	58.5*	19.5
CN(C(=O)c1cccc(NC(=O)Cc2ccc(NC(=O)C3CCN(C(=O)C4CCCC4)CC3)cc2)c1)C1CC1	/	0.7	/	/	/	/	/	/
Cc1ccc(/C=C/C(=O)NC(=S)Nc2ccc(S(=O)(=O)Nc3cc(C)on3)cc2)cc1	24.5*	-10.3	i	i	i	i	20.9*	7.5
Nc1cc(S(=O)(=O)N2CCOCC2)ccc1Oc1cccc(Br)c1	/	-2.6	/	i	/	/	/	/
COc1ccc(N=Nc2nc3ccc(Br)cc3n2C)cc1	-8.9	27.5*	i	i	i	i	/	/
CC(C)(C)NC(=O)CSc1nc(-c2ccc(F)cc2)cs1	16.5*	5.5	i	i	i	i	2.3	13.5
Cn1c(=O)c(C(=O)CN2CCCc3ccccc32)c(N)n(Cc2ccccc2)c1=O	30.5*	0.2	i	i	i	i	16.6*	21.7	FP fluor counter=>54.7
C=CCn1c(=O)/c(=C/c2ccc(O)cc2)s/c1=C(/C#N)c1nnc2n1CCCCC2	102.3*	-111.1	i	i	i	i	88.4*	12.6
CCOc1ccccc1OCCCC(=O)ON=C(N)c1ccccc1	5.0	-2.1	/	i	/	/	/	/
CCN(CC)C(=O)c1ccc(/C=C/c2c[nH]c3ccccc23)[n+](C)c1	22.0*	-23.4	i	i	i	i	21.1*	16.3
CCCCC(=O)c1ccc(OC(=O)c2ccc([N+](=O)[O-])cc2)cc1	/	5.4	/	i	/	/	/	/
Cc1noc(/C=C/N(C)C)c1S(=O)(=O)N1CCC(C(=O)NC(C)(C)C)CC1	10.3	-2.0	i	i	i	i	/	/
Cc1ccc(CNc2ccc(N3CCN(C)CC3=O)cc2)cc1	-5.9	3.1	/	i	/	/	/	/
C=CCn1c(O)c(N=NC(=S)Nc2cccc(C)c2)c2ccccc21	24.5*	-4.2	i	i	i	i	2.1	81.9*
COc1cc2c(C#Cc3cccnc3)c(-c3ccsc3)oc(=O)c2cc1OC	0.6	3.6	/	i	/	/	/	/
COc1ccc(OCc2cc(C(=O)N3CCCC(O)C3)no2)c2ccccc12 (configuration not stated)	3.5	3.9	i	i	i	i	/	/
O=C(Nc1cccc(C(F)(F)F)c1)c1csc(-c2ccccc2)n1	/	/	/	/	/	/	/	/	FP fluor counter=>54.7
O=C(CCNC(=O)C1CCN(S(=O)(=O)c2ccccc2)CC1)NCCc1cccc(F)c1	2.4	2.0	i	i	i	i	/	/
SMILES	IDE inh	IDE cell activ	TMEM16A inh	ANO1 activ	CHT allo act	CHT inh	IDE inh confirm	HEK cytotox	others
CC(C)S(=O)(=O)N1CCN(c2ccnc3cc(Cl)ccc23)CC1	23.3*	/	i	i	i	i	/	/
CC(=O)c1ccc(NC(=O)CN2CCCC2)cc1	0.8	5.4	i	i	i	i	/	/
CCCc1cc(=O)oc2c3c(cc(OCC(=O)NCc4ccncc4)c12)OC(C)(C)CC3	22.8*	-25.3	i	i	i	i	8.3	25.2*
CCN(CC)c1ccc(/C=C2\C(=N)N3N=C(CC(=O)N4CCOCC4)SC3=NC2=O)cc1	19.9*	-22.8	i	i	i	i	36.5*	6.0
CCN1/C(=C/C=C/c2oc3ccc4ccccc4c3[n+]2CC)Oc2ccc3ccccc3c21	82.2*	/	i	/	i	i	133.5*	112.2*
N#CC1=C(N)NC(=S)C(C(N)=O)C1c1ccc(Cl)cc1Cl (configuration not stated)	5.0	-26.4	i	i	i	i	/	/
CCn1c(SCC(=O)Nc2nc(-c3ccc(C)cc3)cs2)nnc1-c1ccccc1	16.2*	-13.2	i	i	i	i	6.4	20.6
O=C(Cc1c[nH]c2ccccc12)N1CCN(S(=O)(=O)c2cccc(Cl)c2Cl)CC1	-5.8	4.0	/	i	/	/	/	/
COc1cccc(CN2CC(C(=O)NCC3CCOCC3)CCC2=O)c1 (configuration not stated)	0.7	-0.8	i	i	i	i	/	/
Cc1ccc(-c2nc(C(=O)Nc3cccc(C(F)(F)F)c3)cs2)cc1	/	/	/	/	/	/	/	/	FP fluor counter=>54.7
COc1cc(/C=C/C(=O)c2ccc3c(c2)OCO3)cc(Cl)c1O	160.4*	-203.2	i	i	i	i	88.0*	12.5
O=c1c2[nH]c3ccc(Br)cc3c2ncn1CCCn1ccnc1	21.1*	-9.4	i	i	i	i	5.6	18.6
COc1cc(N=c2ssnc2Cl)c(OC)cc1Cl	17.6*!	-18.9	i	i	i	i	11.9	33.8*
CC(CC(=O)O)CC(=O)N1CCN(S(=O)(=O)c2cccs2)CC1 (configuration not stated)	20.2*	-23.8	i	i	i	i	11.6	9.4
